According to PubChem BioAssay:

What follows are compounds tested against Follistatin (Homo sapiens) (UniProt P19883) (assay: FST protein binding to printed compounds – biochemical, small-molecule microarray, 635/667 nm fluorescence, primary screen (AID 1132)). Settings: 635 nm fluorescence, higher = more signal.
Sequence of Follistatin (Homo sapiens) (P19883 whole entry, looked up): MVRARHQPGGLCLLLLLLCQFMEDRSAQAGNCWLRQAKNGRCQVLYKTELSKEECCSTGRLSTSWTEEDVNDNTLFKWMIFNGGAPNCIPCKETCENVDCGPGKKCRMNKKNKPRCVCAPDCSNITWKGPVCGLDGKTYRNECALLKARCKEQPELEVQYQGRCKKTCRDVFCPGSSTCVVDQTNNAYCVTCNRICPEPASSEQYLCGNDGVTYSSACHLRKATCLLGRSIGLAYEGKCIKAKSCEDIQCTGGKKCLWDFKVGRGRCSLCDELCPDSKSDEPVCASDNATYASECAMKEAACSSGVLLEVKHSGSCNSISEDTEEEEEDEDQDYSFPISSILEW
In the case of `O=C1O[C@H](c2ccccc2)[C@H](c2ccccc2)N2[C@H]1[C@@H](C(=O)Nc1nc3ccccc3s1)[C@]1(C(=O)Nc3ccc(C#CCCO)cc31)[C@H]2c1ccc(OCCO)cc1`, the composite z-score is reported as 1.43.
`C=CCOC(=O)[C@H]1[C@@H]2C(=O)O[C@@H](c3ccccc3)[C@@H](c3ccccc3)N2[C@@H](c2ccc(OCCOC(=O)[C@@H]3C[C@@H]4C(=O)N[C@@H](CCCC[N+](C)(C)C)C(=O)N4[C@@H]3c3ccc(O)cc3)cc2)[C@]12C(=O)Nc1ccccc12` showed a composite z-score of 1.26.
`COCCCN1C(=O)[C@@]2(Cc3ccccc31)c1ccccc1C(=O)N(Cc1ccccc1C(F)(F)F)[C@H]2c1ccc(CO)cc1` showed a composite z-score of 1.26.
For `COc1cc2c(cc1OC)CN(C(=O)[C@@H]1[C@H]3C(=O)O[C@H](c4ccccc4)[C@H](c4ccccc4)N3[C@H](c3ccc(O)cc3)[C@@]13C(=O)Nc1ccc(C#CC4(O)CCCCCC4)cc13)CC2`, the composite z-score was 1.14.
With `COCCOC(=O)N1C(=O)[C@@]2(c3ccccc31)[C@H](c1ccccc1OCCO)N1[C@H](c3ccccc3)[C@H](c3ccccc3)OC(=O)[C@H]1[C@@H]2C(=O)Nc1nc2ccccc2s1` the composite z-score was 1.35.
For `C=C[C@H](COC(C)=O)N(C(=O)OC(C)(C)C)S(=O)(=O)c1ccc(Br)cc1`, the composite z-score was 0.867.
`COc1cc(CO)cc(I)c1O[C@H]1C=C(C(=O)NCCO)C[C@@H](N(CCN2CCOCC2)C(=O)C2CCOC2)[C@@H]1O` (stereo not given in full) showed a composite z-score of 0.581.
For `COC(=O)[C@@]1(Cc2ccc(F)cc2)[C@H]2c3cc(C(=O)N4CCCC4)n(Cc4ccc(C)o4)c3C[C@H]2CN1C(=O)c1ccccc1`, the composite z-score was 0.4.
Work on `C=CCN1C(=O)[C@]2(O[C@H](CCO)[C@@H]([Si](C)(C)c3ccc(OC)cc3)[C@@H]2C)c2cc(N3C(=O)c4cccc5cccc3c45)ccc21` yielded a composite z-score of 0.644.
In the case of `C=CCN1C(=O)[C@]2(O[C@H](CCO)[C@@H]([Si](C)(C)c3ccc(OC)cc3)[C@@H]2C)c2cc(N3CCCCC3=O)ccc21`, the composite z-score is reported as 1.32.
Work on `CN1C(=O)C2C=CC(C(O)c3ccc(-c4ccccc4)s3)N(N(c3ccccc3)c3ccccc3)C2C1=O` (stereo not given) yielded a composite z-score of 1.14.
With `COc1cc(OC)c(C(O)C2C=CC3C(=O)NC(=O)C3N2Nc2ccc(Cl)cc2Cl)cc1Br` (stereo not given) the composite z-score was 0.677.
For `CCOC(=O)C[C@H]1[C@H](OC(=O)c2cc3ccccc3oc2=O)[C@@H](NC(=O)Cc2ccc(OC)cc2)c2cc(OCCCO)ccc2N1C(=O)c1ccccc1`, the composite z-score was 0.371.
For `COc1ccc(C(O)C2C=CC3C(=O)N(c4ccccc4)C(=O)C3N2Nc2ccccc2F)cc1OCc1ccccc1` (stereo not given), the composite z-score was 0.634.
In the case of `CN1C(=O)C2C=CC(C(O)Cc3ccccc3)N(Nc3ccccc3)C2C1=O` (stereo not given), the composite z-score is reported as 0.27.
For `O=C1O[C@H](c2ccccc2)[C@H](c2ccccc2)N2[C@H]1[C@@H](C(=O)Nc1nc3ccccc3s1)[C@]1(C(=O)Nc3ccc(C#CC4(O)CCCCCC4)cc31)[C@H]2c1ccc(OCCO)cc1`, the composite z-score was 1.43.
`C[N+](C)(C)CCCC[C@@H]1NC(=O)[C@@H]2C[C@H](C(=O)NCCCCCN)[C@H](c3cccc(OCCO)c3)N2C1=O` was tested, and the composite z-score was 0.597.
For `CCCCCCC#C[Si](O[C@H](c1ccccc1)c1cn([C@H](CO)Cc2ccccc2)nn1)(C(C)C)C(C)C`, the composite z-score was -0.193.
`COC(=O)[C@@]1(Cc2ccc(F)cc2)[C@@H]2[C@@H](CC(=O)[C@H]2CC(=O)C(=O)N(C)C)CN1C(=O)c1ccccc1` gave a composite z-score of 0.959.
Compound `C#CCN(CC=C(C)C)[C@H](CO)c1ccccc1` has a composite z-score of 0.391.
`CCc1oc(CC[C@@H](CO)NC(=O)NCCn2cc(C3(O)CCCCC3)nn2)c(C(=O)OC)c1C(=O)OC` gave a composite z-score of 1.28.
Work on `C#CCN(Cc1ccccc1Br)C(/C=C/c1ccccc1)CO` (stereo not given) yielded a composite z-score of -0.523.
For `C#CCNC(=O)[C@H](Cc1ccccc1)NC(=O)CCC(=O)O`, the composite z-score was -1.69.
For `C[C@@]1([C@@H](NC(=O)c2ccccc2)c2ccc(-c3ccccc3)cc2)C[C@H]1C1CCCCC1`, the composite z-score was -0.548.
In the case of `CC(C)C(=C=CC[C@@H](O)c1ccccc1OCCO)CCO`, the composite z-score is reported as 0.71.
Work on `O=C(c1ccccc1)N1Cc2ccccc2[C@@H]2OC(c3ccc(OCCCO)cc3)=N[C@]2(Cc2ccccc2)C1=O` yielded a composite z-score of 1.32.
Work on `CC(C)C(CO)N1C(=O)[C@@H]2[C@H]3C(=O)OCC=C[C@H]3OC23C=CCN(C(C)C)C(=O)[C@@H]13` (stereo not given in full) yielded a composite z-score of 0.405.
Compound `CN(C)C(=O)[C@@]1(Cc2ccccc2)N=C(c2ccc(OCCCO)cc2)O[C@H]1c1ccccc1N=[N+]=[N-]` has a composite z-score of 1.34.
In the case of `C=C/C=C/[C@H]1C(=C)CN([C@@H](Cc2ccccc2)C(=O)OC)[C@@H]1[C@H](O)Cc1ccccc1`, the composite z-score is reported as 0.174.
Compound `COCCOC(=O)N1C(=O)[C@@]2(c3cc(C#CC4(O)CCCCCC4)ccc31)[C@H](c1ccc(O)cc1)N1[C@H](c3ccccc3)[C@H](c3ccccc3)OC(=O)[C@H]1[C@@H]2C(=O)Nc1nc2ccccc2s1` has a composite z-score of 1.18.
In the case of `Cc1ccc(S[C@]2(C(=O)NC(C)C)CC(=O)N(Cc3ccccc3Cl)[C@@H]2c2ccc(CO)cc2I)cc1`, the composite z-score is reported as 0.237.
Compound `COc1ccc(CCNC(=O)[C@@]2(Sc3ccc(C)cc3)CC(=O)N(C3CCCCC3)[C@@H]2c2ccc(CO)cc2I)cc1` has a composite z-score of 0.884.
For `COCCOC(=O)N1C(=O)[C@@]2(c3cc(C#Cc4ccc(OC)cc4)ccc31)[C@H](c1ccccc1OCCO)N1[C@H](c3ccccc3)[C@H](c3ccccc3)OC(=O)[C@H]1[C@@H]2C(=O)N1CCN(c2ncccn2)CC1`, the composite z-score was 0.803.
With `NC(=O)[C@@H]1[C@H]2C(=O)O[C@H](c3ccccc3)[C@H](c3ccccc3)N2[C@H](c2ccc(O)cc2)[C@@]12C(=O)Nc1ccc(C#CC3(O)CCCCCC3)cc12` the composite z-score was -0.0584.
In the case of `CC(=O)N1Cc2ccccc2C[C@@]2(COC(c3ccc(OCCCO)cc3)=N2)C1=O`, the composite z-score is reported as 1.26.
